Screening data deposited in PubChem by National Center for Advancing Translational Sciences (NCATS).
DT40 TDP1 CPT: qHTS for Inhibitors of human tyrosyl-DNA phosphodiesterase 1 (TDP1): qHTS in cells in presence of CPT; AID 686979, 2013; Potency, µM (titrated, usually from 46.2 µM), for inactives: top-dose activity change, negative = growth inhibition, usual class: inhibitors; chicken DT40 Tdp1-/-;hTDP1 cells + 20 nM CPT, ATP luminescence, 48 h; 12% of 420,000 active; note: potency is the fitted concentration of half-maximal effect; % is set by controls: 0 for no effect and ±100 for the full control effect; nearly all actives have a fitted effect of over 55% in size
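Cell growth measured by CellTiter-Glo luminescence after a minimum 48 h, 37 C compound exposure with 20 nM CPT in Tdp1-knockout DT40 cells stably expressing hTDP1, seeded 400/well; qHTS titration format.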
DT40 TDP1 no CPT: qHTS for Inhibitors of human tyrosyl-DNA phosphodiesterase 1 (TDP1): qHTS in cells in absence of CPT; DT40 Tdp1-/- hTDP1 cells, no CPT, ATP luminescence, 48 h; Potency, µM (highest dose often 46.2 µM), inactives show at the highest dose activity change, negative = growth inhibition, hits mostly inhibitors; 15% of 420,000 active; AID 686978, 2013; note: potency is the fitted concentration of half-maximal effect; % is set by controls: 0 for no effect and ±100 for the full control effect; nearly all actives have a fitted effect of over 55% in size
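A cellular qHTS used chicken DT40 cells lacking endogenous Tdp1 but carrying stably transfected human TDP1. Compounds were applied without camptothecin, and cell growth kinetics were judged by ATP-dependent luminescence after ≥48 hr.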
HepG2 viability: qHTS for Inhibitors of TGF-b: Cytotox Counterscreen. HepG2 CAGA-GFP viability, ATP luminescence, 18 h. Potency, µM (doses to about 46.1 µM), for the others: top-dose activity change, negative = cytotoxicity, most hits filed as cytotoxic. 0.76% of 410,000 active; note: potency is the fitted concentration of half-maximal effect
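CellTiter-Glo luminescence gave cytotoxicity after 18 hours at 37 degrees C. The cells were HepG2 CAGA-GFP in 1% FBS DMEM, stimulated with 500 pg/mL TGF-beta after compound addition. %Activity was normalised to no-cell wells (complete cell-killing) and DMSO (no toxicity), and curves were fitted and classified.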
TDP1 inh: qHTS Assay for Inhibitors of Tyrosyl-DNA Phosphodiesterase (TDP1). recombinant TDP1, AlphaScreen DNA substrate cleavage. Potency, µM (titrated, usually from 130 µM), for the others: top-dose activity change, negative = inhibition, actives largely listed as inhibitors. 0.28% of 350,000 active. AID 485290, 2010; note: potency is the fitted concentration of half-maximal effect; % is set by controls: 0 for no effect and ±100 for the full control effect; nearly all actives have a fitted effect of over 40% in size
Target sequence (Q9NUW8 whole entry, looked up): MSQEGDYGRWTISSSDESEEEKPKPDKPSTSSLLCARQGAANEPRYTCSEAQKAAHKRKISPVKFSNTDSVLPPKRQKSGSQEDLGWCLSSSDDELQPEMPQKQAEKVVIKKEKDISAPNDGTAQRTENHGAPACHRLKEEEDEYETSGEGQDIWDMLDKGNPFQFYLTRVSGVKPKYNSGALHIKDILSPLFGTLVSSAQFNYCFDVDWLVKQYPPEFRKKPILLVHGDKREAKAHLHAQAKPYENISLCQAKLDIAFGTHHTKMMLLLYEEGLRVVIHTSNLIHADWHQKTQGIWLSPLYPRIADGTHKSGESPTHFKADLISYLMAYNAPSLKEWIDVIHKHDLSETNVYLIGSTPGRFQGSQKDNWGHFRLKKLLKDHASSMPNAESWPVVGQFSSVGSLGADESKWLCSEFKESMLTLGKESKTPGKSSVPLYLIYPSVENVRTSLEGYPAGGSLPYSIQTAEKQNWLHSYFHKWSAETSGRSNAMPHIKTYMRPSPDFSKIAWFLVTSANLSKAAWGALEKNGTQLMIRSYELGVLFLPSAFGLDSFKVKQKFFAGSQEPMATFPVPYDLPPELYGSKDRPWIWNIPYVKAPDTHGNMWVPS
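Recombinant E. coli-expressed Tdp1 (1 nM) preincubated with compound 15 min at RT, then 5'-biotin/3'-phosphotyrosine-FITC DNA substrate (15 nM) added for 5 min. AlphaScreen beads (10 ug/ml) added, 10 min RT; tyrosine-FITC cleavage read as signal loss.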
TGFb SMAD3 inh: qHTS for Inhibitors of TGF-b; AID 588855, 2011; Potency, µM (doses to about 46.1 µM), for inactives: at the highest dose activity, negative = inhibition, actives largely listed as inhibitors; HepG2 CAGA-GFP TGF-b/SMAD3 reporter, GFP fluorescence, 18 h; TGF-beta stimulated, 500 pg/mL final; 1.2% of 410,000 active; note: potency is the fitted concentration of half-maximal effect; % is set by controls: 0 for no effect and ±100 for the full control effect; nearly all actives have a fitted effect of over 65% in size
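HEPG2 CAGA-GFP, 1000 cells/well; 2 h settle, 37 C; cpd via pin tool; TGF-b 500 pg/mL final; 18 h, 37 C; GFP imaging ex488/em500-530; %Activity normalised to -TGF-b and +DMSO controls; CRC fit, curve class.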
IL1B secr inh: qHTS for Inhibitors of Inflammasome Signaling: IL-1-beta AlphaLISA Primary Screen | THP-1 LPS/ATP IL-1B secretion, AlphaLISA, 16 h; hits give low values | 4.7% of 360,000 active | activity change, % at 57.5 µM; in the data active = activity change below about -50%; inconclusive = mostly about -30% to -49%; note: % is set by controls: 0 for no effect and ±100 for the full control effect
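Secreted IL-1B measured by AlphaLISA bead assay after 16 h compound exposure of THP-1 cells; compounds (final up to 57.5 uM) added 1 h before LPS (250 ng/mL) and ATP (1.25 mM) stimulation; lower signal means less secretion.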
An asterisk follows results filed as active; u = inconclusive; x = no result shown; [ ] = another dose, or the depositor's remark. Compounds with a hit are over-represented: about 18% of the library has one in this group of screens. Unless noted, calls come from the whole dose curve; as a rule, active = well fitted curve in the direction sought with a large enough effect; inconclusive = small, poorly fitted or top-dose-only effect, or another doubt; inactive = no such curve, though single readings can be large; an effect the other way counts as inactive or inconclusive.

SMILES | DT40 TDP1 CPT | DT40 TDP1 no CPT | HepG2 viability | TDP1 inh | TGFb SMAD3 inh | IL1B secr inh
CCN1C(=O)[C@H]2[C@@H](c3ccc(C)cc3)N[C@]3(CCCN(Cc4ccc(C(F)(F)F)cc4)C3=O)[C@H]2C1=O | 13µM* | 10µM* | -26% | x | -11% | 17
CC(=O)c1ccccc1-c1ccc2c(c1)CC(CNC(=O)c1ccnc(Cl)c1)O2 (stereo unspecified) | 23µM* | 21µM* | x | x | x | x
CCN(CC)C(=O)C1=C(C)N(Cc2ccc(OC)cc2)C(=O)C(CC(=O)NCc2cccs2)C1 (stereo unspecified) | -18% | u | -1% | x | -5% | -14
CC(C)c1ccc(NC(=O)C2CCN(S(=O)(=O)c3ccc4c(c3)NC(=O)CO4)CC2)cc1 | u | 23µM* | -8% | 5% | -25% | -6
O=C(O)c1ccc(-c2ccc(Cl)cc2Cl)o1 | -1% | -2% | -3% | 2% | 29% | -9
Cc1ccc2cccc(NC(=O)c3ccc(-c4cc(Cl)ccc4Cl)o3)c2n1 | x | x | -31% | 6% | 23% | x
CN(C(=O)COC(=O)c1ccc(C(C)(C)C)cc1)C1CCS(=O)(=O)C1 (stereo unspecified) | -1% | -3% | -5% | 0% | u | 2
COC(=O)CNC(=O)C1CCN(S(=O)(=O)c2cccc3nsnc23)CC1 | 1% | -10% | 22% | 1% | -2% | -6
CC(C)C(=O)N(Cc1cc2ccccc2[nH]c1=O)C(C)(C)C | -18% | 21µM* | -12% | 0% | u | 11
O=C(COc1ccc(F)cc1Br)NCCCN1CCCC1=O | -20% | 18% | -4% | 0% | -8% | -4
COc1ccc2c(c1)CCc1c(C(=O)Nc3c(C)nn(Cc4ccc(Cl)cc4)c3C)noc1-2 | 21µM* | 21µM* | -1% | 6% | -4% | x
CC(=O)Oc1ccc(C(=O)Nc2ccc(C3(C#N)CCCC3)cc2)cc1 | 16µM* | 16µM* | -54% | x | 7% | -59*
COc1ccccc1CNC(=O)[C@H](C)NC(=O)C1CCN(C(=O)[C@@H](N)C(C)C)CC1 | -12% | 0% | 2% | x | -2% | 11
O=C(COC(=O)c1ccc(S(=O)(=O)NCc2ccco2)cc1)NCc1ccccc1 | -5% | -12% | -6% | -15% | 0% | 34
COc1ccccc1CCNC(=O)C(=O)NCC(c1ccco1)S(=O)(=O)c1ccc(C)cc1 (stereo unspecified) | 21µM* | u | -26% | 0% | u | x
CCOC(=O)c1sc(NC(=O)c2ccco2)c(C#N)c1C | -9% | -25% | -7% | 0% | 23% | 11
COc1ccc2ccc(OC)c(/C=N/NC(=O)c3cc4ccccc4o3)c2c1 | u | 18µM* | -9% | x | 6% | -4
COc1ccc(Cl)cc1-c1n[nH]c(=S)n1C | -8% | -16% | 8% | 9% | 9% | 19
CCOC(=O)c1ccc(NC(=O)Nc2nncs2)cc1 | 0.018µM* | 0.0065µM* | -19% | x | u | 29
CCOc1cc(NC(=O)C2CCCCC2)c(OCC)cc1NC(=O)c1ccccn1 | 3.7µM* | 1.6µM* | -1% | 0% | 17% | 13
O=C(c1ccccc1)N(CCCl)C(=O)N(CCCl)C(=O)c1ccccc1 | u | u | -21% | x | -4% | -3
CCOC(=O)[C@]12CCCC=C1N(Cc1ccc3c(c1)OCO3)C(=O)[C@H](CC(=O)NCc1cccc(C(F)(F)F)c1)C2 | u | 16µM* | x | x | x | 0
CCOC(=O)CC(NS(=O)(=O)c1cc(-c2cc(C)no2)ccc1C)c1ccc(C)cc1 (stereo unspecified) | 21µM* | 8.2µM* | -25% | 0% | u | x
CC(Sc1ccc(Cl)cc1)C(=O)N(C)CC(=O)Nc1ccc(N2CCOCC2)cc1 (stereo unspecified) | u | u | -19% | x | -11% | -18
CC(C)CN(C(=O)COC(=O)c1cccnc1Cl)c1c(N)n(Cc2ccccc2)c(=O)[nH]c1=O | 10% | 4% | 8% | x | 6% | u
SMILES | DT40 TDP1 CPT | DT40 TDP1 no CPT | HepG2 viability | TDP1 inh | TGFb SMAD3 inh | IL1B secr inh
O=C(Cc1ccc(S(=O)(=O)N2CCCCC2)cc1)NCc1ccc(Cl)cc1 | 29µM* | -24% | -6% | 0% | -14% | 0
COc1cc(OC)c(-c2nn3c(C4CCCCC4)nnc3s2)cc1OC | u | u | -4% | 6% | -18% | -8
CC(C)(C)c1ccc(OCC(=O)Nc2ccc(S(=O)(=O)Nc3ncccn3)cc2)cc1 | -12% | -7% | -21% | 2% | 0% | x
COc1ccc(Cl)cc1CNC[C@H]1O[C@@H](n2ccc(N)nc2=O)[C@H](O)[C@@H]1O | 4% | 9% | -12% | x | -7% | -14
CC(OC(=O)Cc1n[nH]c(=O)c2ccccc12)C(=O)Nc1ccc(F)cc1 (stereo unspecified) | u | -19% | 1% | 0% | 0% | 19
O=C(Cc1ccccc1)Nc1ccccc1C(=O)N1CCN(c2ccccc2)CC1 | -7% | -9% | 2% | 10%[56.1 µM] | u | 0
Nn1c(-c2ccc(O)cc2)nnc1-c1ccc(O)cc1 | -2% | 25% | -2% | 2% | 4% | 2
Cc1ccc(C[n+]2cc(-c3ccc(Cl)cc3)n3c2CCC3)cc1 | 5.2µM* | 2.3µM* | -32% | 10% | -10% | -92*
COc1ccc(COc2cc(-c3cccc(OC)c3)nc3ccc(NC(C)=O)cc23)cc1 | -19% | -19% | -7% | -1% | 3% | 1
Cc1nnn(-c2nonc2N)c1C(=O)N/N=C/c1ccccc1O | 4.1µM* | 4.6µM* | -23% | -1% | -4% | 31
CCN1C(=O)[C@@H]2[C@@H](c3ccc(-c4ccc(Cl)c(Cl)c4)cc3)N3CCCC[C@@]3(C(=O)OC)[C@@H]2C1=O | 18µM* | 16µM* | -2% | -1% | -2% | -3
Cc1nnc(SCC(=O)Nc2cccc(S(=O)(=O)N3CCCC3)c2)n1C1CC1 | -14% | 29µM* | -8% | x | -6% | -6
COc1ccc(NC(=S)N2CCN(Cc3cccc(F)c3)CC2)c(OC)c1 | 23µM* | 21µM* | 20% | 2% | -3% | 26
CC(O)COCC1OC2OC3C(COCC(C)O)OC(OC4C(COCC(C)O)OC(OC5C(COCC(C)O)OC(OC6C(COCC(C)O)OC(OC7C(COCC(C)O)OC(OC8C(COCC(C)O)OC(OC1C(OCC(C)O)C2OCC(C)O)C(OCC(C)O)C8OCC(C)O)C(OCC(C)O)C7OCC(C)O)C(OCC(C)O)C6OCC(C)O)C(OCC(C)O)C5OCC(C)O)C(OCC(C)O)C4OCC(C)O)C(OCC(C)O)C3OCC(C)O (stereo unspecified) | 2% | -4% | -7% | x | -11% | x
